# Source: PubChem
# Sm TGR block: qHTS Assay for the Inhibitors of Schistosoma Mansoni Peroxiredoxins; Potency, µM (top dose mostly 114 µM), without a hit: top-dose activity change, negative = inhibition, usual class: inhibitors; AID 485364, 2010; purified TGR, DTNB reduction, TNB absorbance 405 nm; 360,000 compounds, 3% hits; also: potency is read from the fitted curve at half-maximal effect; % is scaled to controls: 0 for no effect and ±100 for the full control effect; nearly all actives have a fitted effect of over 60% in size
#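 Kinetic colorimetric format: TGR-catalysed, NADPH-driven DTNB reduction monitored via TNB absorbance. Enzyme dispensed at 20 nM; compound exposure 15 min at room temperature before reaction start.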
# LmPK inh: qHTS Assay for Inhibitors of Leishmania Mexicana Pyruvate Kinase (LmPK). Q27686. purified LmPK, Kinase-Glo ATP luminescence, 1 h. Potency, µM (series often up to 57.5 µM), for the others: at the top dose activity change, negative = inhibition, most hits filed as inhibitors. 290,000 compounds, 0.37% hits; also: potency is read from the fitted curve at half-maximal effect; % is scaled to controls: 0 for no effect and ±100 for the full control effect
#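 Screened at intermediate enzyme activity to detect both inhibitors and activators: LmPK at 0.1 nM, with a 0.5 nM enzyme column as activation reference. PEP 0.5 mM, ADP 0.1 mM; ATP detected by luminescence after 1 h.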
# Cycloheximide cs: Cycloheximide Counterscreen for Small Molecule Inhibitors of Shiga Toxin; cell reporter, cycloheximide protein synthesis inhibition counterscreen; max response, %; 300,000 compounds, 12% hits; in the data active = max response mostly above about 13%, no sharp cut-off; inactive = mostly below about 14%; also: read at 38.3 µM for the half of the compounds with a filed dose; 0% is about no effect
# Tb PYK inh: qHTS of Trypanosoma Brucei Inhibitors. TbPYK enzyme, Kinase-Glo Plus ATP luminescence, 45 min. Potency, µM (titrated, usually from 76.8 µM), for inactives: top-dose activity, negative = inhibition, actives largely listed as inhibitors. 410,000 compounds, 0.12% hits. AID 624173, 2012; also: potency is read from the fitted curve at half-maximal effect; % is scaled to controls: 0 for no effect and ±100 for the full control effect; nearly all actives have a fitted effect of over 50% in size
#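 Glycolytic pyruvate kinase of T. brucei was incubated with substrate, test compound and 130 uM ADP for 45 minutes at room temperature. Luminescent Kinase-Glo Plus signal was measured after 10 minutes.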
# FBPA Giardia inh: qHTS Assay for Inhibitors of Fructose-1,6-bisphosphate Aldolase from Giardia Lamblia; A8B2U2; AID 2451, 2010; Potency, µM (series often up to 59.6 µM), for the others: at the highest dose activity, negative = inhibition, actives largely listed as inhibitors; 290,000 compounds, 0.71% hits; purified Giardia FBPA; also: potency is read from the fitted curve at half-maximal effect; % is scaled to controls: 0 for no effect and ±100 for the full control effect; nearly all actives have a fitted effect of over 55% in size
# Target sequence (A8B2U2 whole entry, looked up): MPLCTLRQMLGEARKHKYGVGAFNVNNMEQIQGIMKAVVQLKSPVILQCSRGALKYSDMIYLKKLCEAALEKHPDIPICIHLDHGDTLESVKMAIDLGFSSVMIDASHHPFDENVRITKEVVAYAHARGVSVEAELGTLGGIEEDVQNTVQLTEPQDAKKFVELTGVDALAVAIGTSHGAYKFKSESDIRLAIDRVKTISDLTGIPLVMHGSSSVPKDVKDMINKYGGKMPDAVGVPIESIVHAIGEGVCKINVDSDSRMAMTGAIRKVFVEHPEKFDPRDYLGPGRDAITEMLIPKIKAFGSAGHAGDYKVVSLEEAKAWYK
#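 Giardia FBPA (40 nM reagent) was preincubated 10 min at RT with compound (up to 57.5 uM final), then substrate plus GAPDH/TPI/NAD/arsenate coupling system with diaphorase/resazurin was added; resorufin fluorescence (525/598 nm) was read after 20 min.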
# Shiga toxin inh: A qHTS for Small Molecule Inhibitors of Shiga Toxin. Vero cells, Shiga toxin protein synthesis inhibition reporter. inhibition, % at 38.7 µM. 290,000 compounds, 9.2% hits; in the data active = inhibition mostly above about 28%, no sharp cut-off; inactive = mostly below about 43%; also: 0% is about no effect
# * hit, by the source's call; i = inactive; ? = inconclusive; nt = no result shown; + = active, no number; [ ] = another dose, or the depositor's remark. This excerpt belongs to a sample that is enriched for hits. Unless noted, calls follow the shape of the dose curve; as a rule, active = well fitted curve in the direction sought with a large enough effect; inconclusive = small, poorly fitted or top-dose-only effect, or another doubt; inactive = no such curve, though single readings can be large; an effect the other way counts as inactive or inconclusive.
SMILES,Sm TGR block,LmPK inh,Cycloheximide cs,Tb PYK inh,FBPA Giardia inh,Shiga toxin inh
CCNC(=O)c1sc2cc(C)ccc2c1Cl,-0.3%,0.0%,25.2*,2.3%,-4.2%,39.1*
CCCCCCCCCCCCCCCCCCCCCCO,nt,nt,-3.1,-2.3%,2.8%,-10.5
CN(C)N=Nc1ccc(-c2cn(Cc3ccccc3)cn2)cc1,-18.6%,-0.5%,46.6*,-1.1%,5.9%,40.8*
CC(=O)c1ccc2oc3ccccc3c(=O)c2c1,9.6%,-3.1%,15.1,-3.6%,-4.4%,16.6*
O=[N+]([O-])C(/C=C(/Cl)[N+](=O)[O-])=C(N1CCCCC1)N1CCCCC1,25.1µM*,-3.3%,2.6,-2.9%,-14.0%,16.9
C(=N\Nc1nc(-c2ccccc2)cs1)/c1cccs1,-24.1%,-2.2%,67.8*,-15.4%,-15.6%,105.1*
COc1ccc(C2=NN(C(=O)CSc3ncccn3)C(c3ccc(OC)cc3)C2)cc1 (stereo not drawn),-6.0%,6.3%,10.8,-5.8%,1.8%,12.2
N#C/C(=C/c1ccc(O)c(O)c1)C(=O)NCc1ccc(Cl)cc1,-26.4%,0.4%,5.3,1.3%,?,-8.3
CCc1ccc(C2C(C#N)=C(N)SC(N)=C2C#N)s1,-31.5%,8.6%,9.3,-4.3%,?,47.6
Cn1cnc([N+](=O)[O-])c1Nc1ccc(O)cc1,25.1µM*,4.9%,18.9,-0.8%,?,-10.4
O=C(Nc1ccc(N2CCCC2)c(Cl)c1)c1ccc([N+](=O)[O-])o1,?,-16.3%,89.9*,-2.6%,?,+
COc1ccc(/C=N/N=C2/NC(=O)C(CC(=O)O)S2)cc1OS(=O)(=O)c1ccccc1 (stereo not drawn),7.4%,-4.8%,6.1,-19.4%,-0.9%,-21.6
Fc1cc(F)cc(NC(=S)NN2CCOCC2)c1,nt,2.5%,1.4,0.1%,-7.7%,-3.0
Cn1cc(C(=O)N2CCc3ccccc32)cn1,-6.6%,-11.5%,22.5*,-10.6%,0.0%,49.1*
CC(C)[C@@H]1[C@H]2CC[C@H](C2)[C@H]1N,nt,nt,nt,nt,3.6%,nt
C#CCOc1c(/C=C\c2nc(O)c([N+](=O)[O-])c(=O)[nH]2)cc(Br)cc1OC,35.5µM*,-1.2%,-3.3,-0.5%,-7.8%,nt
CCC(=O)Nc1ccc(-c2csc(C)n2)cc1,-9.9%,-6.3%,22.7*,-9.8%,-1.4%,30.6
CCOc1ccc(CC(=O)Nc2c(C(=O)c3ccc(F)cc3)oc3ccc(Cl)cc23)cc1OCC,0.4%,nt,nt,-2.1%,nt,nt
CCCCOc1ccc(-c2nnn(C(C)(C)C(=O)OC)n2)cc1,5.1%,-0.5%,32.0*,2.8%,-5.2%,56.7*
O=C(O)C(Cc1cccs1)c1cccs1 (stereo not drawn),nt,nt,nt,14.6%,nt,nt
COc1ccccc1NC(=O)CCNS(=O)(=O)c1ccc2c(c1)CCCC(=O)N2,2.9%,nt,nt,-3.5%,nt,nt
Cc1ccccc1OCC(=O)OCC(=O)Nc1ccc2c(c1)OCCO2,?,nt,nt,-0.4%,nt,nt
O=C(O)CN1C(=O)/C(=C\c2cccc(OCc3ccccc3)c2)SC1=S,0.501µM*,3.9%,0.7,-7.6%,27.9%,nt
Fc1ccc2nc(Nc3nc4c(F)cccc4s3)sc2c1,-3.9%,1.5%,45.5*,-5.8%,-3.2%,42.0*
C[N+](C)(CCCCCC[N+](C)(C)C1c2ccccc2-c2ccccc21)C1c2ccccc2-c2ccccc21,nt,nt,nt,3.0%,nt,nt
SMILES,Sm TGR block,LmPK inh,Cycloheximide cs,Tb PYK inh,FBPA Giardia inh,Shiga toxin inh
Cc1cc(C)c2nc3s/c(=C/c4ccccc4)c(=O)n3c2c1,-15.8%,0.0%,15.4,nt,8.2%,1.8
COc1cc(C(=O)NC(=S)Nc2ccc(Cl)c(C(=O)O)c2)cc(OC)c1OC,39.8µM*,0.7%,-1.8,0.5%,-0.4%,-7.2
O=C(/C=C/c1ccco1)N(Cc1ccc(F)cc1)C1CCS(=O)(=O)C1 (stereo not drawn),7.94µM*,0.5%,-1.4,-5.6%,0.5%,11.9
CC(=O)Nc1ccc(NS(=O)(=O)c2c(C(=O)N3CCC(C)CC3)c(C)n(C)c2C)cc1,-7.9%,nt,nt,0.8%,nt,nt
O=C(O)c1ccc(CNC(=O)C23CC4CC(CC(C4)C2)C3)cc1,1.9%,-8.1%,-2.7,5.4%,5.9%,18.3
Cn1nc(-c2ccc(Cl)cc2)cc1NC(=O)Nc1ccccc1,-0.4%,-0.5%,31.4*,2.6%,2.0%,65.8*
COc1ccccc1NC(=O)C1CCN(S(=O)(=O)c2ccc3c(c2)oc(=O)n3C)CC1,1.0%,nt,nt,-1.6%,nt,nt
O=C(Nc1ncnc2c1ncn2[C@@H]1O[C@@H]2COP(=O)(O)O[C@H]2[C@H]1O)c1ccccc1,nt,nt,-7.0,nt,-0.6%,-11.1
Cc1ccc(NC(=O)C2CCC(CNS(=O)(=O)c3ccc4c(c3)CCCC(=O)N4)CC2)cc1F (stereo not drawn),8.9%,nt,nt,1.2%,nt,nt
Cc1nc(NC(=O)c2ccccc2[N+](=O)[O-])sc1C(=O)N(C)C,3.3%,-1.1%,2.0,-4.6%,-10.6%,8.5
COCc1nc2ccccc2n1Cc1ccc(C(C)(C)C)cc1,?,nt,nt,0.0%,nt,nt
CN1CCN(CC(=O)Nc2ccc(OCc3ccccc3)cc2)CC1,-13.7%,-0.9%,36.0*,nt,-17.3%,64.4
Cc1ccc(NC(=O)C(C)C(=O)Nc2ccc(C)cc2)cc1,4.5%,3.6%[11.5 µM],-3.7,4.4%,6.4%,-21.3
Cc1ccc(S(=O)(=O)CCC(=O)Nc2cc(Cl)ccc2-n2cncn2)cc1,17.8µM*,nt,nt,1.9%,nt,nt
C1=C(c2ccccc2)CCN(c2nc3ccccc3n3cnnc23)C1,3.55µM*,6.4%,6.6,1.3%,-14.5%,-20.0
Cc1ccc(C(=O)COC(=O)CN2C(=O)C3C4CCC(C4)C3C2=O)cc1[N+](=O)[O-] (stereo not drawn),-6.3%,-0.6%,0.9,1.3%,-0.8%,-1.2
COCCNCC(=O)Nc1ccc(C)c(S(=O)(=O)N2CCCCC2)c1,6.2%,4.8%,-3.3,17.1%,?,-6.6
O=C(Nc1ccc(Cl)cn1)Nc1ccccc1Cl,0.8%,-0.9%,5.8,2.6%,11.7%,8.9
Clc1ccccc1CSc1nc2ccncc2[nH]1,3.9%,-14.8%,21.0*,-11.1%,-11.4%,66.5
O=[N+]([O-])c1nn(-c2ccc3c(c2)OCCO3)n(O)c1=Nc1ccc(Cl)cc1,35.5µM*,-2.6%,34.0*,-2.1%,-8.3%,116.6*
N#C/C(=C\c1cc(O)c(O)c(O)c1)C(N)=O,12.6µM*,4.4%,-2.1,?,5µM*,-7.9
CC(C)CO/N=C1/C[C@@H](O)[C@@H](O)[C@@H]2[C@@H]3C(=O)N(C4CCCCC4)C(=O)[C@H]3CC[C@H]12,nt,nt,nt,nt,-1.0%[12.9 µM],nt
O=C(/C=C/c1ccc([N+](=O)[O-])cc1)N1CCN(S(=O)(=O)c2cccs2)CC1,-16.2%,2.2%,0.6,-17.5%,4.9%,-8.6
Cc1[nH]n(-c2ncc(-c3ccccc3)s2)c(=O)c1C(c1ccc(Cl)cc1)C(C#N)C#N (stereo not drawn),?,-3.9%,11.3*,-26.0%,14.4%,-11.9
